# In PubChem BioAssay:
# Values joined by “and” are separate entries in the source; they are usually repeats but may differ in a detail not shown here. Identical values can stand only once. Active and inactive are the calls of the source.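 The calls were made as follows, unless noted: active = mean inhibition over 43.08%, the solvent-only control mean plus 3 SD; inactive = the rest.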
# Target: Nuclear receptor coactivator 3 (Homo sapiens) (UniProt Q9Y6Q9)
# Test: SRC3 coactivator transcriptional activity inhibitors, confirmation, cell-based, luminescence, quadruplicate (AID 588792);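 also: 0% = DMSO treated cells and 100% = gossypol at 36 µM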
# Settings: HEK293 GAL4-SRC3 luciferase reporter, at 3.6 µM, active compounds read high
# Nuclear receptor coactivator 3 (Homo sapiens), sequence (Q9Y6Q9 whole entry, looked up): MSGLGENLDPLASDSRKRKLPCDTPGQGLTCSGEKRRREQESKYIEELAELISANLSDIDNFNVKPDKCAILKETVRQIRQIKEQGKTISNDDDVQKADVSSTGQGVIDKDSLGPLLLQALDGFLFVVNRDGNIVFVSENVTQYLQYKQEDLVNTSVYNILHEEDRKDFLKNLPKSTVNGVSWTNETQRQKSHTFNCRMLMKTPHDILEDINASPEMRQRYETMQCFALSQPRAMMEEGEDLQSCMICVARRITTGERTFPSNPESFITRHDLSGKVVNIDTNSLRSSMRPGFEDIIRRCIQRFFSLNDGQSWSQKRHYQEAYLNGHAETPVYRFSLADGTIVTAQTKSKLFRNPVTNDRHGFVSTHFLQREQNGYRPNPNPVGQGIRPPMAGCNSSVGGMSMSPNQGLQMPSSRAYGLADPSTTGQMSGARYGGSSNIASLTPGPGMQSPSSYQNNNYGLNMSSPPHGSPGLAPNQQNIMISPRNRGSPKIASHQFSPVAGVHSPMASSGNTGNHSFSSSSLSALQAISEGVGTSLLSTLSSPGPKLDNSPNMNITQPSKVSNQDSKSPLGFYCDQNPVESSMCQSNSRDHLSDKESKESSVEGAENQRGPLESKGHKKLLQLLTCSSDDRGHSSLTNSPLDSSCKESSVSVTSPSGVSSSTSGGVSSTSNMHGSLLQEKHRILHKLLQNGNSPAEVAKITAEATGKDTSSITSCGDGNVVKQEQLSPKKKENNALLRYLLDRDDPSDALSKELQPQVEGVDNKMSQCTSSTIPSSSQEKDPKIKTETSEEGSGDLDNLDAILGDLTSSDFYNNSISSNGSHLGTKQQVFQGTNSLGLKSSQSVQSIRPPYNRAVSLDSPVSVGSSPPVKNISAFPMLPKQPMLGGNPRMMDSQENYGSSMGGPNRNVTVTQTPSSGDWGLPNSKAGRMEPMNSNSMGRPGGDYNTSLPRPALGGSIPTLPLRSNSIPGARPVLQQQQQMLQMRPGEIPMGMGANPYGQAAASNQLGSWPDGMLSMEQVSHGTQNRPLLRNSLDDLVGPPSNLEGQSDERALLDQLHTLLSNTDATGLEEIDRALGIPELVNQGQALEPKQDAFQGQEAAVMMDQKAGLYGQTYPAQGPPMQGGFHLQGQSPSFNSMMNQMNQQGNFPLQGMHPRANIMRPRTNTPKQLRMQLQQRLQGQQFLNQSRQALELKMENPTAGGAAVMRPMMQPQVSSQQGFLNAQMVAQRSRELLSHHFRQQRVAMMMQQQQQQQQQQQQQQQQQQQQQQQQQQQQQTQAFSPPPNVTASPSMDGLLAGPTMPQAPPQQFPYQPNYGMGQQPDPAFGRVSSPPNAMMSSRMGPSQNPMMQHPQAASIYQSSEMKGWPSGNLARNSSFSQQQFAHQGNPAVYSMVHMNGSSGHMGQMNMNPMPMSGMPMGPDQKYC
row,SMILES,inhibition
1,O=C(/C(=C/c1ccc(Cl)cc1)c1nc2ccccc2[nH]1)c1cccs1,79.1% (active)
2,Cc1ccc(S(=O)(=O)N2[C@@H](c3ccc(C(C)(C)C)cc3)C(C(=O)O)=CC[C@H]2c2ccc(Cl)cc2)cc1,16.6% (inactive)
3,CC1CCN(Cc2c(C(=O)N/N=C/c3ccccc3O)nnn2-c2nonc2N)CC1,57.7% (active)
4,Cn1c(=O)c2c(nc(Oc3ccc4ccccc4c3)n2C)n(C)c1=O,47.5% (active)
5,O=C(Nc1nc(-c2ccc3ccccc3c2)cs1)C1CCN(S(=O)(=O)c2cccs2)CC1,8.55% (inactive)
6,CCOc1ccc(-n2c(C)c(C(C)=O)c3cc(OC(C)=O)ccc32)cc1,67.3% (active)
7,Fc1ccc(NC(=S)NNc2ncc(C(F)(F)F)cc2Cl)c(F)c1,4.99% (inactive)
8,Nc1nc(CCl)nc(Nc2cccc3ccccc23)n1,42.7% (inactive)
9,Cc1cc(C)nc(SCC(=O)Nc2ccnc3ccccc23)n1,12.2% (inactive)
10,COc1ccc(-c2cn[nH]c2N)c(OC)c1,59.7% (active)
11,O=c1[nH]c(=O)n(C2OC(CO)C(O)C2O)cc1F (stereo not given),57.4% (active)
12,O=[N+]([O-])c1ccc(O)c(/C=N/Nc2ccccn2)c1,56.8% (active)
13,Nc1nc(=O)n(C2CC(O)C(CO)O2)cc1F (stereo not given),58.5% (active)
14,CCOC(=O)c1c(C)n(C)c2ccc(OC)c(NC(=O)c3cccs3)c12,22.9% (inactive)
15,CCOc1cc(C(N)=O)cc(Br)c1OC,29.6% (inactive)
16,CC(C)c1ccc(-c2nnn(CCC(=O)O)n2)cc1,52.2% (active)
17,Cn1c(=O)c2c(nc(NCc3ccco3)n2C/C=C/c2ccccc2)n(C)c1=O,36.4% (inactive)
18,CC(=O)N1c2ccc(S(=O)(=O)NCC3CCC(C(=O)Nc4cccc(C)n4)CC3)cc2CC1C (stereo not given),-3.79% (inactive)
19,Cc1ccc(S(=O)(=O)N2CCN(S(C)(=O)=O)CC2)cc1,24.1% (inactive)
20,CC12CCC(C(=O)N/N=C/c3ccc(O)cc3O)(OC1=O)C2(C)C (stereo not given),6.17% (inactive)

row,SMILES,inhibition
1,Cc1cc(C)c2nc3nc(C)c(C)cc3c(N)c2c1,13.7% (inactive)
2,O=C(CCc1ccccc1)NC(c1cccs1)c1cc(Cl)c2cccnc2c1O (stereo not given),55.5% (active)
3,Cc1cccc[n+]1CC(=O)/C=C1\N(C)c2ccccc2C1(C)C,8.01% (inactive)
4,OC1c2cc(Br)ccc2N=C2CCCN21 (stereo not given),44.3% (active)
5,Cc1ccc(-c2n[nH]c(=S)n2/N=C/c2ccncc2)cc1,26% (inactive)
6,CCSCCc1nnc(NC(=O)Nc2cccc(C(F)(F)F)c2)s1,47.7% (active)
7,C(C#CCCCCCCCCC[n+]1ccccc1)#CCCCCCCCCC[n+]1ccccc1,58.9% (active) and 59.3% (active)
8,CC1CCN(c2nc3ccc(C(=O)O)cc3s2)CC1,10.7% (inactive)
9,COc1ccc(-c2cn[nH]c2-c2ccc(OCc3ccc([N+](=O)[O-])cc3)cc2O)cc1,33.1% (inactive)
10,CCN(CC)CCC(=O)Nc1cccc2c1C(=O)c1ccccc1C2=O,-12.3% (inactive)
11,CN(c1ncnc(N)c1[N+](=O)[O-])C1CCS(=O)(=O)C1 (stereo not given),55.2% (active)
12,c1cncc(CNc2ncnc3ccc(-c4ccoc4)cc23)c1,75.2% (active)
13,Cc1cccc(CNc2ncnc3ccc(-c4ccoc4)cc23)c1,47% (active)
14,O=C(/C=C/c1ccc(Cl)cc1)NC(=S)Nc1ccc(NC(=O)c2ccco2)cc1,29.7% (inactive)
15,N=c1c2c(-c3ccccc3)c(-c3ccccc3)n(Cc3ccco3)c2ncn1CCCn1ccnc1,34% (inactive)
16,CC(=O)N1CCN(c2ccc(Oc3ncnc4sccc34)cc2)CC1,25.7% (inactive)
17,CN([C@@H](Cc1ccc(OS(=O)(=O)c2cccc3cnccc23)cc1)C(=O)N1CCN(c2ccccc2)CC1)S(=O)(=O)c1cccc2cnccc12,-2.66% (inactive)
18,Fc1ccc(CSc2nnc(-c3ccncc3)o2)cc1,53.9% (active)
19,CC(C)(C)C(=O)NC(=S)NNC(=O)c1sc2ccccc2c1Cl,10.1% (inactive)
20,COc1ccc(N/N=C(\C#N)C(=N)SCc2ccccc2)cc1,25.9% (inactive)

# Tested on: transactivating tegument protein VP16 (Human herpesvirus 1), Gal4-VP16 luciferase reporter
# Test: VP16 transactivation inhibitors, counter-screen for SRC3 inhibitor project, cell-based, luminescence, high throughput (AID 588794; in the data active = inhibition above about 30%)
# Settings: mammalian cells, VP16-driven luciferase reporter luminescence; at 3.6 µM; active compounds read high
row,SMILES,inhibition
1,O=C(/C(=C/c1ccc(Cl)cc1)c1nc2ccccc2[nH]1)c1cccs1,61.9% (active)
2,Cc1ccc(S(=O)(=O)N2[C@@H](c3ccc(C(C)(C)C)cc3)C(C(=O)O)=CC[C@H]2c2ccc(Cl)cc2)cc1,23.9% (inactive)
3,CC1CCN(Cc2c(C(=O)N/N=C/c3ccccc3O)nnn2-c2nonc2N)CC1,41.1% (active)
4,Cn1c(=O)c2c(nc(Oc3ccc4ccccc4c3)n2C)n(C)c1=O,39.4% (active)
5,O=C(Nc1nc(-c2ccc3ccccc3c2)cs1)C1CCN(S(=O)(=O)c2cccs2)CC1,32.2% (active)
6,CCOc1ccc(-n2c(C)c(C(C)=O)c3cc(OC(C)=O)ccc32)cc1,44.5% (active)
7,Fc1ccc(NC(=S)NNc2ncc(C(F)(F)F)cc2Cl)c(F)c1,23% (inactive)
8,Nc1nc(CCl)nc(Nc2cccc3ccccc23)n1,15.4% (inactive)
9,Cc1cc(C)nc(SCC(=O)Nc2ccnc3ccccc23)n1,36.5% (active)
10,COc1ccc(-c2cn[nH]c2N)c(OC)c1,50.5% (active)
11,O=c1[nH]c(=O)n(C2OC(CO)C(O)C2O)cc1F (stereo not given),58.5% (active)
12,O=[N+]([O-])c1ccc(O)c(/C=N/Nc2ccccn2)c1,41.6% (active)
13,Nc1nc(=O)n(C2CC(O)C(CO)O2)cc1F (stereo not given),37.5% (active)
14,CCOC(=O)c1c(C)n(C)c2ccc(OC)c(NC(=O)c3cccs3)c12,35.7% (active)
15,CCOc1cc(C(N)=O)cc(Br)c1OC,20.8% (inactive)
16,CC(C)c1ccc(-c2nnn(CCC(=O)O)n2)cc1,46.8% (active)
17,Cn1c(=O)c2c(nc(NCc3ccco3)n2C/C=C/c2ccccc2)n(C)c1=O,44% (active)
18,CC(=O)N1c2ccc(S(=O)(=O)NCC3CCC(C(=O)Nc4cccc(C)n4)CC3)cc2CC1C (stereo not given),27.4% (inactive)
19,Cc1ccc(S(=O)(=O)N2CCN(S(C)(=O)=O)CC2)cc1,19.9% (inactive)
20,CC12CCC(C(=O)N/N=C/c3ccc(O)cc3O)(OC1=O)C2(C)C (stereo not given),16.8% (inactive)

row,SMILES,inhibition
1,Cc1cc(C)c2nc3nc(C)c(C)cc3c(N)c2c1,49.7% (active)
2,O=C(CCc1ccccc1)NC(c1cccs1)c1cc(Cl)c2cccnc2c1O (stereo not given),42% (active)
3,Cc1cccc[n+]1CC(=O)/C=C1\N(C)c2ccccc2C1(C)C,20.6% (inactive)
4,OC1c2cc(Br)ccc2N=C2CCCN21 (stereo not given),37.3% (active)
5,Cc1ccc(-c2n[nH]c(=S)n2/N=C/c2ccncc2)cc1,19.3% (inactive)
6,CCSCCc1nnc(NC(=O)Nc2cccc(C(F)(F)F)c2)s1,43.8% (active)
7,C(C#CCCCCCCCCC[n+]1ccccc1)#CCCCCCCCCC[n+]1ccccc1,70.3% (active) and 74.5% (active)
8,CC1CCN(c2nc3ccc(C(=O)O)cc3s2)CC1,-7.13% (inactive)
9,COc1ccc(-c2cn[nH]c2-c2ccc(OCc3ccc([N+](=O)[O-])cc3)cc2O)cc1,34% (active)
10,CCN(CC)CCC(=O)Nc1cccc2c1C(=O)c1ccccc1C2=O,21.1% (inactive)
11,CN(c1ncnc(N)c1[N+](=O)[O-])C1CCS(=O)(=O)C1 (stereo not given),35.7% (active)
12,c1cncc(CNc2ncnc3ccc(-c4ccoc4)cc23)c1,42.8% (active)
13,Cc1cccc(CNc2ncnc3ccc(-c4ccoc4)cc23)c1,40.7% (active)
14,O=C(/C=C/c1ccc(Cl)cc1)NC(=S)Nc1ccc(NC(=O)c2ccco2)cc1,63.8% (active)
15,N=c1c2c(-c3ccccc3)c(-c3ccccc3)n(Cc3ccco3)c2ncn1CCCn1ccnc1,54.2% (active)
16,CC(=O)N1CCN(c2ccc(Oc3ncnc4sccc34)cc2)CC1,16.9% (inactive)
17,CN([C@@H](Cc1ccc(OS(=O)(=O)c2cccc3cnccc23)cc1)C(=O)N1CCN(c2ccccc2)CC1)S(=O)(=O)c1cccc2cnccc12,30.3% (active)
18,Fc1ccc(CSc2nnc(-c3ccncc3)o2)cc1,22.7% (inactive)
19,CC(C)(C)C(=O)NC(=S)NNC(=O)c1sc2ccccc2c1Cl,3.67% (inactive)
20,COc1ccc(N/N=C(\C#N)C(=N)SCc2ccccc2)cc1,34.2% (active)
